Measured values: PubChem BioAssay (NCATS)
Starred links: 1 amine or outer side, 2 acyl side, 3 side chain; linkers in the order of their positions; H or OH if unused. Positions of bridges follow the written chain, without caps; N, C: chain ends. Non-standard residues stand in square brackets, D forms with d. Residues, ends and D or L forms follow the SMILES beside them. *: point of attachment. X2 = NC1=C[C@@H](O)C[C@H]([C@H](N[*:1])C(=O)[*:2])N1; ΔAla(3-NHCONH2) = NC(=O)NC=C(N)C(=O)O; β3hOrn = NCCC[C@H](N)CC(=O)*; Dap = NC[C@H](N)C(=O)O

Assay: qHTS profiling of the MIPE4 collection as inhibitors of Plasmodium falciparum (DD2) proliferation (AID 743345)
Conditions: P. falciparum Dd2 in erythrocytes, SYBR Green DNA, 72 h; at 28.5 µM (top of the series)
Procedure, shortened: (§1)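 Erythrocytes infected with P. falciparum (0.3% parasitemia, 2.5% hematocrit) incubated with compounds 72 h at 37 C, 5% CO2. Lysis with saponin/Triton buffer containing SYBR Green I, overnight at room temperature in the dark; DNA fluorescence (485/535 nm) normalised to 0.29 uM artemisinin and DMSO.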

| SMILES | parasite growth remaining, % of DMSO control (lower = more inhibition) |
| --- | --- |
| COC1=C2C[C@H](C)C[C@H](OC)[C@@H](O)[C@@H](C)C=C(C)[C@H](OC(N)=O)[C@@H](OC)C=CC=C(C)C(=O)NC(=CC1=O)C2=O | 7.35% |
| CCCC[C@@H]1C[C@@H](C(=O)NC([C@H](C)Cl)[C@H]2O[C@H](S)[C@H](O)[C@@H](O)[C@@H]2O)N(C)C1 (some centres undefined) | 38% |
| CN[C@@H]1[C@@H](O[C@H]2[C@H](O[C@H]3[C@H](O)[C@@H](O)[C@H](N=C(N)N)[C@@H](O)[C@H]3N=C(N)N)O[C@@H](C)[C@]2(O)C=O)O[C@@H](CO)[C@H](O)[C@H]1O | 105% |
| O=CN(O)CCCP(=O)(O)O | 19.9% |
| CC(C)=CCCC(C)=CCNCCNC1C2CC3CC(C2)CC1C3 (centres undefined) | 6.17% |
| C[C@]1(COc2ccc(N3CCC(Oc4ccc(OC(F)(F)F)cc4)CC3)cc2)Cn2cc([N+](=O)[O-])nc2O1 | 82% |
| CN(C)CCC=C1c2ccccc2COc2ccccc21 | 53.4% |
| CN([C@@H](Cc1ccc(O[S+](=O)([O-])c2cccc3cnccc23)cc1)C(=O)N1CCN(C(=O)OCc2ccccc2)CC1)[S+](=O)([O-])c1cccc2cnccc12 | 6.72% |
| CC(=O)NCC1CN(c2ccc(N3CCOCC3)c(F)c2)C(=O)O1 (centres undefined) | 94.2% |
| C[C@H]1CCN(C(=O)CC#N)C[C@H]1N(C)c1ncnc2[nH]ccc12 | 98.8% |
| COc1cc(C)c2c(Oc3cccc(C(F)(F)F)c3)c(OC)cc(NCCCC(C)N)c2n1 (centres undefined) | 6.22% |
| COc1ccc(S(=O)(=O)N(CCO)c2ccccc2CN(C)CC=Cc2ccc(Cl)cc2)cc1 | 26.4% |
| Cc1nc2c(C#N)cccc2n1-c1ccc(C(=O)NC2CC2)s1 | 9.03% |
| CC1(C)O[C@@H]2[C@H]3OC(C)(C)O[C@]3(COS(N)(=O)=O)OC[C@H]2O1 | 93.9% |
| C[C@H]1Cc2c([nH]c3cc(Cl)c(F)cc23)[C@@]2(N1)C(=O)Nc1ccc(Cl)cc12 | 6.27% |
| CN(C(=O)OC(C)(C)C)[C@@H](Cc1ccc(O[S+](=O)([O-])c2cccc3cnccc23)cc1)C(=O)N1CCN(C(=O)OCc2ccccc2)CC1 | 6.02% |
| CC(C)(C)OC(=O)N[C@@H](Cc1ccc(O[S+](=O)([O-])c2cccc3cnccc23)cc1)C(=O)Nc1ccc(-c2ccccc2)cc1 | 8.82% |
| NCCC[C@H](N)CC(=O)N[C@H]1CNC(=O)[C@H]([C@H]2C[C@H](O)C=C(N)N2)NC(=O)C(=CNC(N)=O)NC(=O)[C@H](CO)NC(=O)[C@H](CO)NC1=O (β3hOrn-[Dap]SS[ΔAla(3-NHCONH2)][X2]; lactam 1-C) | 96% |
| C[C@H]1C[C@H]2C3CCC4=CC(=O)C=C[C@@]4(C)[C@@]3(Cl)[C@@H](O)CC2(C)[C@@]1(OC(=O)c1ccco1)C(=O)CCl (some centres undefined) | 6.79% |
| CCN(CC)CCOc1ccc2c(=O)c3ccc(Cl)cc3n(CCN(CC)CC)c2c1 | 6.06% |
| CO[C@H]1C=CO[C@@]2(C)Oc3c(C)c(O)c4c(O)c(c(C=NN5CCN(C)CC5)c(O)c4c3C2=O)NC(=O)C(C)=CC=CC(C)[C@H](O)[C@@H](C)[C@@H](O)[C@@H](C)[C@@H](OC(C)=O)[C@H]1C (some centres undefined) | 6.12% |
| CCOc1ccc(F)cc1C1(O)C(N)=Nc2ccc(Cl)cc21 (centres undefined) | 6.08% |

Assay: qHTS profiling of the MIPE4 collection as inhibitors of Plasmodium falciparum (DD2) proliferation (Rep 2) (AID 743346)
Conditions: P. falciparum Dd2 in erythrocytes, SYBR Green DNA, 72 h; at 28.5 µM (top of the series)
Procedure, shortened: as §1

| SMILES | parasite growth, % of control (lower = inhibition) |
| --- | --- |
| COC1=C2C[C@H](C)C[C@H](OC)[C@@H](O)[C@@H](C)C=C(C)[C@H](OC(N)=O)[C@@H](OC)C=CC=C(C)C(=O)NC(=CC1=O)C2=O | 6.42% |
| CCCC[C@@H]1C[C@@H](C(=O)NC([C@H](C)Cl)[C@H]2O[C@H](S)[C@H](O)[C@@H](O)[C@@H]2O)N(C)C1 (some centres undefined) | 28% |
| CN[C@@H]1[C@@H](O[C@H]2[C@H](O[C@H]3[C@H](O)[C@@H](O)[C@H](N=C(N)N)[C@@H](O)[C@H]3N=C(N)N)O[C@@H](C)[C@]2(O)C=O)O[C@@H](CO)[C@H](O)[C@H]1O | 118% |
| O=CN(O)CCCP(=O)(O)O | 17.4% |
| CC(C)=CCCC(C)=CCNCCNC1C2CC3CC(C2)CC1C3 (centres undefined) | 13.8% |
| C[C@]1(COc2ccc(N3CCC(Oc4ccc(OC(F)(F)F)cc4)CC3)cc2)Cn2cc([N+](=O)[O-])nc2O1 | 90.2% |
| CN(C)CCC=C1c2ccccc2COc2ccccc21 | 55.1% |
| CN([C@@H](Cc1ccc(O[S+](=O)([O-])c2cccc3cnccc23)cc1)C(=O)N1CCN(C(=O)OCc2ccccc2)CC1)[S+](=O)([O-])c1cccc2cnccc12 | 26.8% |
| CC(=O)NCC1CN(c2ccc(N3CCOCC3)c(F)c2)C(=O)O1 (centres undefined) | 75.9% |
| C[C@H]1CCN(C(=O)CC#N)C[C@H]1N(C)c1ncnc2[nH]ccc12 | 51.2% |
| COc1cc(C)c2c(Oc3cccc(C(F)(F)F)c3)c(OC)cc(NCCCC(C)N)c2n1 (centres undefined) | 16% |
| COc1ccc(S(=O)(=O)N(CCO)c2ccccc2CN(C)CC=Cc2ccc(Cl)cc2)cc1 | 18.1% |
| Cc1nc2c(C#N)cccc2n1-c1ccc(C(=O)NC2CC2)s1 | 10.3% |
| CC1(C)O[C@@H]2[C@H]3OC(C)(C)O[C@]3(COS(N)(=O)=O)OC[C@H]2O1 | 101% |
| C[C@H]1Cc2c([nH]c3cc(Cl)c(F)cc23)[C@@]2(N1)C(=O)Nc1ccc(Cl)cc12 | 33.6% |
| CN(C(=O)OC(C)(C)C)[C@@H](Cc1ccc(O[S+](=O)([O-])c2cccc3cnccc23)cc1)C(=O)N1CCN(C(=O)OCc2ccccc2)CC1 | 18.5% |
| CC(C)(C)OC(=O)N[C@@H](Cc1ccc(O[S+](=O)([O-])c2cccc3cnccc23)cc1)C(=O)Nc1ccc(-c2ccccc2)cc1 | 13.9% |
| NCCC[C@H](N)CC(=O)N[C@H]1CNC(=O)[C@H]([C@H]2C[C@H](O)C=C(N)N2)NC(=O)C(=CNC(N)=O)NC(=O)[C@H](CO)NC(=O)[C@H](CO)NC1=O (β3hOrn-[Dap]SS[ΔAla(3-NHCONH2)][X2]; lactam 1-C) | 133% |
| C[C@H]1C[C@H]2C3CCC4=CC(=O)C=C[C@@]4(C)[C@@]3(Cl)[C@@H](O)CC2(C)[C@@]1(OC(=O)c1ccco1)C(=O)CCl (some centres undefined) | 16.7% |
| CCN(CC)CCOc1ccc2c(=O)c3ccc(Cl)cc3n(CCN(CC)CC)c2c1 | 27.8% |
| CO[C@H]1C=CO[C@@]2(C)Oc3c(C)c(O)c4c(O)c(c(C=NN5CCN(C)CC5)c(O)c4c3C2=O)NC(=O)C(C)=CC=CC(C)[C@H](O)[C@@H](C)[C@@H](O)[C@@H](C)[C@@H](OC(C)=O)[C@H]1C (some centres undefined) | 8.95% |
| CCOc1ccc(F)cc1C1(O)C(N)=Nc2ccc(Cl)cc21 (centres undefined) | 8.34% |
